Test [1] can be described thus: qHTS for Inhibitors of Plasmodium falciparum (7G8) proliferation (AID 504316). Note: nearly all actives have a fitted effect of over 65% in size. Note: potency is the fitted concentration of half-maximal effect. Summed up: (§1)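 Erythrocytes infected with P. falciparum line (0.3% parasitemia, 2.5% hematocrit final) incubated with compounds 72 h at 37 °C, 5% CO2; SYBR Green lysis buffer added, fluorescence read next day. Normalized to 0.29 uM artemisinin and DMSO.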
A short description of test [2]: qHTS for Inhibitors of Plasmodium falciparum (GB4) proliferation (AID 504315). Note: nearly all actives have a fitted effect of over 50% in size. Summed up:
as §1

The nature of test [3]: qHTS for Inhibitors of Plasmodium falciparum (HB3) proliferation (AID 504318). Note: nearly all actives have a fitted effect of over 60% in size. Note: potency is the fitted concentration of half-maximal effect. Summed up: as §1
Test [4] can be described thus: S16 Schwann cell viability assay (CellTiter-Glo assay) (AID 624031).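 Note: native untransfected S16 rat Schwann cells; cellular ATP luminescence as a viability measure; nearly all actives have a fitted effect of over 70% in size.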 Summed up:
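Parental S16 cells, 24 h compound, 37 °C. ATP-luminescence viability; DMSO = 0% activity, empty wells as reference; curves classified by fit quality and efficacy.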

Test [5] has as its system CP215. The experiment in a line: qHTS profiling for inhibitors of Plasmodium falciparum proliferation (AID 504749). Note: nearly all actives have a fitted effect of over 60% in size. As to conditions: P. falciparum in erythrocytes, SYBR Green DNA, 72 h; series mostly up to 28.7 µM. Summed up: (§2)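 P. falciparum-infected erythrocytes (0.3% parasitemia, 2.5% hematocrit final) were exposed to compounds for 72 h at 37 C in 5% CO2, then lysed with SYBR Green buffer overnight at room temperature; parasite DNA fluorescence was normalized to artemisinin and DMSO controls.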

In test [6] the test system is CP256. Described as above. Conditions: P. falciparum in erythrocytes, SYBR Green DNA, 72 h; series mostly up to 28.7 µM. Summed up: as §2
Test [7] deals with CP260. The description is as above. As to conditions: P. falciparum in erythrocytes, SYBR Green DNA, 72 h; series mostly up to 28.7 µM. Summed up: as §2
Test [8] concerns DIV14. Described as above. As to conditions: P. falciparum in erythrocytes, SYBR Green DNA, 72 h; series mostly up to 28.7 µM. Summed up: as §2
Test [9] relates to DIV17. The description is as above. Conditions: P. falciparum in erythrocytes, SYBR Green DNA, 72 h; series mostly up to 28.7 µM. Summed up:
as §2

Test [10] relates to ICS. The description is as above. Conditions: P. falciparum in erythrocytes, SYBR Green DNA, 72 h; series mostly up to 28.7 µM. Summed up: as §2
The subject of test [11] is W2. The test is described as above. As to conditions: P. falciparum in erythrocytes, SYBR Green DNA, 72 h; series mostly up to 28.7 µM. Summed up:
as §2

A short description of test [12]: S16 Schwann cell PMP22 intronic element beta-lactamase assay (AID 624044; calls by dose curve; note: nearly all actives have a fitted effect of over 15% in size). Summed up: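 Rat S16 Schwann cells with beta-Lac driven by a PMP22 intronic element, compound-treated 24 h at 37 °C. LiveBLAzer FRET B/G read: 460 nm normalized to potassium clavulanate vs DMSO; 535 nm FRET as viability; concentration-effect curves classified.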

Results filed as inconclusive are left out. Activity calls are given as the source filed them. Unless noted, calls come from the whole dose curve; as a rule, active = well fitted curve in the direction sought with a large enough effect; inconclusive = small, poorly fitted or top-dose-only effect, or another doubt; inactive = no such curve, though single readings can be large; an effect the other way counts as inactive or inconclusive.

In the case of `CC(=O)OC[C@H]1O[C@H](C#Cc2ccc(C)cc2C)C=C[C@H]1OC(C)=O`, the Potency in test [1] is 1690 nM (active).
With `CC(CCN1CCCCc2nc(C)c(C)cc21)=NO[C@@H](C)c1cn([C@H](CO)Cc2ccccc2)nn1`, in test [2], the Potency entry was “inactive”.
Consider `CCN1C(=O)N(S(=O)(=O)c2ccc(C)cc2)[C@@H](c2ccccc2)C(C(=O)OC)=C1C`, for which the Potency entry in [1] and in [3] was “inactive” each time.
Consider `CCCCS(=O)(=O)N1CCc2nc(COc3ccccc3)c3c(c2C1)CO[C@@H](C)C3`, for which the Potency entry in test [1] and in test [3] was “inactive” throughout.
Consider `COC(=O)C1=C(C(=O)OC)[C@@H]2N(Cc3ccccc3)c3ccccc3[C@@]23C[C@@H](C(=O)OC)N(S(=O)(=O)c2ccc(OC)cc2)C3=N1`, for which the Potency in [3] is 1900 nM (active).
For the compound `COC(=O)CCC(=O)OC1(C)C(=O)C=C2C=C(C3CC3)N(CC3CC3)C=C2C1=O` (centres undefined), the Potency result in [3] was “inactive”.
Consider `C=C(C(C)=O)C(O)c1ccc2ccccc2c1` (centres undefined), for which the Potency entry in test [2] was “inactive”.
For `COCCN1C=C2C(=O)C(C)(OC(=O)CCC(=O)OC)C(=O)C=C2C=C1C1CC1` (centres undefined), the Potency result in test [3] was “inactive”.
As for `CNCC(=O)NC(CCCN=C(N)N)C(=O)NC(C(=O)NC(Cc1ccc(O)cc1)C(=O)NC(C(=O)NC(Cc1cnc[nH]1)C(=O)N1CCCC1C(=O)NC(C)C(=O)O)C(C)C)C(C)C` (centres undefined), the Potency entry in test [4], in test [5], in [6], in test [7], in [8] and in [9] was “inactive” each time. Besides, the Potency entry in [10] and in [11] was “inactive” in each case.
As to `CC(N)C(=O)NCC(=O)NC1CSSCC(C(=O)O)NC(=O)C(CO)NC(=O)C(C(C)O)NC(=O)C(Cc2ccccc2)NC(=O)C(C(C)O)NC(=O)C(CCCCN)NC(=O)C(Cc2c[nH]c3ccccc23)NC(=O)C(Cc2ccccc2)NC(=O)C(Cc2ccccc2)NC(=O)C(CC(N)=O)NC(=O)C(CCCCN)NC1=O` (centres undefined), the Potency entry in test [4], in test [5], in test [6], in test [7], in test [8] and in test [9] was “inactive” each time. Further, the Potency entry in [10] and in test [11] was “inactive” throughout.
For `CC(C)C[C@H](NC(=O)[C@@H](Cc1c[nH]c2ccccc12)NC(=O)[C@@H](Cc1ccc(O)cc1)NC(=O)[C@@H](CO)NC(=O)[C@@H](Cc1c[nH]c2ccccc12)NC(=O)C(Cc1cnc[nH]1)NC(=O)C1CCC(=O)N1)C(=O)N[C@@H](CCCN=C(N)N)C(=O)N1CCC[C@@H]1C(=O)NCC(N)=O` (some centres undefined), the Potency entry in test [4], in [12], in [5], in test [6], in [7] and in test [8] was “inactive” throughout. Also, the Potency entry in test [9], in test [10] and in test [11] was “inactive” in each case.
As for `CCCCS(=O)(=O)N1C2=NC(C(=O)OC)=C(C(=O)OC)[C@@H]3N(Cc4ccccc4)c4ccccc4[C@]23C[C@H]1C(=O)OC`, the Potency in test [3] is 2390 nM (active).
Consider `COC(=O)CC1c2ccccc2C=C(/C=C/c2ccc3c(c2)OCO3)N1C(=O)OC` (centres undefined), for which, in [3], the Potency entry is “inactive”.
In the case of `COC/C=C/C1=CC2=CC(=O)C(C)(OC(=O)c3cnc4ccccc4n3)C(=O)C2=CN1c1ccc(OC)cc1` (centres undefined), the Potency entry in test [2] is “inactive”.
On to `CC(C)Nc1oc(-c2ccccc2)nc1C=Cc1ccccc1`, for which the Potency in [3] was 1900 nM (active).
Turning to `C=CCN1c2ccccc2[C@]23C[C@@H](C(=O)OC)N(S(=O)(=O)c4ccc(Br)cc4)C2=NC(C(=O)OC)=C(C(=O)OC)[C@H]13`, in test [1], the Potency entry is “inactive”.
`CCCCn1c(C)cc2c(c1=O)[C@H]1O[C@](c3ccsc3)(Cc3ccccc31)O2`: in test [1], the Potency is 1690 nM (active).
As to `COc1ccc(-c2nc(-c3ccccc3)c(Nc3ccc4ccccc4c3)o2)cc1`, the Potency in [3] was 1690 nM (active).
For `CCOC(=O)NN=C1C[C@@H](O)[C@@H](O)[C@@H]2[C@H]3C(=O)N(CC)C(=O)[C@@H]3CC[C@@H]12`, the Potency entry in [1] and in test [3] was “inactive” each time.
Turning to `COC(=O)c1ccccc1S(=O)(=O)N1CCc2nc(-c3ccccc3)c3c(c2C1)CO[C@@H](C)C3`, the Potency entry in test [1] was “inactive”.
As for `COc1ccc([C@]23Cc4cc(OC)c(OC)cc4[C@H](O2)c2c(c4ccccc4oc2=O)O3)cc1`, the Potency entry in [2] is “inactive”.
With `COC(=O)C1=C(C(=O)OC)[C@@H]2Nc3ccccc3[C@@]23C[C@@H](C(=O)OC)N(C(=O)C2CCC2)C3=N1`, in test [2], the Potency entry was “inactive”.
Regarding `CCOC(=O)OC[C@H]1O[C@H](C#Cc2ccccc2)C=C[C@H]1OC(=O)OCC`, the Potency in test [1] was 1510 nM (active).
For the compound `O=C1C=CC2(OCCCO2)C(Br)=C1CO`, the Potency result in test [1] and in test [3] was “inactive” each time.
As for `COC(=O)C1=C(C(=O)OC)[C@@H]2N(C)c3ccc(OC)cc3[C@@]23C[C@@H](C(=O)OC)N(S(=O)(=O)c2ccc(C#N)cc2)C3=N1`, the Potency in test [1] was 1690 nM (active).
For the compound `C[C@H]1Cc2c(COc3ccccc3)nc3c(c2CO1)CN(S(=O)(=O)c1ccc(Cl)c2nonc12)CC3`, the Potency entry in [2] was “inactive”.
As for `C[C@@H]1CC[C@H]2C(=O)N(Cc3ccccc3)C[C@H](O)CN2[C@H]1c1ccc(Br)cc1`, the Potency result in test [2] was “inactive”.
As to `COC(=O)C(C(=O)OC)C1c2ccccc2C=C(C)N1C(=O)OC` (centres undefined), in test [1], the Potency result was “inactive”.
Still for that read-out and setting: the result for `CCN(CC)CCCN1C=C2C(=O)C(C)(OC(=O)c3cccs3)C(=O)C=C2C=C1CCCC(=O)OC` (centres undefined) reads “inactive”.
With `COc1cc2c(cc1OC)[C@@H]1O[C@](CCCCN3C(=O)c4ccccc4C3=O)(C2)OC2=C1C(=O)CCC2`, the Potency in [1] is 1690 nM (active).
For `CC(=O)OCC(=O)[C@@]1(O)CCC2C3CCC4=CC(=O)CC[C@]4(C)C3=CC[C@@]21C` (some centres undefined), the Potency entry in test [4], in test [5], in test [6], in test [7], in test [8] and in test [9] was “inactive” throughout. Besides, the Potency entry in test [10] and in test [11] was “inactive” in each case.
As for `CC(C)(C)N1C(=O)[C@@H]2[C@H]3[C@H](O)[C@H](O)CC(=NOCc4ccccc4)[C@H]3CC[C@H]2C1=O`, the Potency entry in test [2] is “inactive”.
Take `O=C1/C(=C\c2cccs2)CCC/C1=C/c1cccs1`: the Potency entry in test [4], in test [12], in test [5], in [6], in test [7] and in test [8] was “inactive” throughout. Also, in test [10], the Potency result is “inactive”.
`CC1(C)C(/C=C/C=C/C=C/C=C2\N(CCCCS(=O)(=O)O)c3ccc4ccccc4c3C2(C)C)=[N+](CCCCS(=O)(=O)[O-])c2ccc3ccccc3c21`: the Potency entry in test [4], in [12], in test [5], in [6], in test [8] and in [9] was “inactive” throughout. Also, the Potency entry in [10] was “inactive”.
